About 10,000 (2.8%) of roughly 360,000 compounds were called active. Roughly 4% stayed inconclusive and do not appear here. Shown is part of a subset that was picked to be rich in actives. Values without a mark were called inactive. The call rests on the fitted dose curve; in most records, active means well fitted inhibition curve with a large enough effect; inconclusive means small, poorly fitted or top-dose-only effect; inactive means flat fitted curve, though single readings scatter.
On the % scale 0 is the no-effect control and ±100 the full control effect; potency means the concentration at half of the fitted maximal effect.

Chain of Serine/threonine-protein kinase PLK1 (Homo sapiens) (P53350 whole entry, looked up, the tested form may be a part): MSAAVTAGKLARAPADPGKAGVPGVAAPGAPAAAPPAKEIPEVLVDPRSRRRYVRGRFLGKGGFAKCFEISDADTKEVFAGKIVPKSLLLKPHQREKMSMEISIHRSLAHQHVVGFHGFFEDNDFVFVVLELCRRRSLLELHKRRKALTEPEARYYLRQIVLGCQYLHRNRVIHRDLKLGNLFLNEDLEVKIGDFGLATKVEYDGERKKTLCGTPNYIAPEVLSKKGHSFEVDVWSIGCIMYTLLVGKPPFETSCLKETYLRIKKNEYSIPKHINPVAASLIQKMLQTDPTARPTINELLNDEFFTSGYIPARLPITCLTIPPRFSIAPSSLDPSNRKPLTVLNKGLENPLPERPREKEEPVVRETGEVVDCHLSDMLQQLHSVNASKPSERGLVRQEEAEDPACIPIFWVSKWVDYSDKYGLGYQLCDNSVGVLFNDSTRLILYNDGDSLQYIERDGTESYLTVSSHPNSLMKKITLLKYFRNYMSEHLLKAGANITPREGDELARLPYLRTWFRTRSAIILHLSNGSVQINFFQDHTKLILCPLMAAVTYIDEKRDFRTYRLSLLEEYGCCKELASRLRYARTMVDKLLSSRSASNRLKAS

The experiment has as its target Serine/threonine-protein kinase PLK1 (Homo sapiens) (UniProt P53350). The experiment in a line: qHTS for Inhibitors of PLK1-PDB (polo-like kinase 1 - polo-box domain): Primary Screen. Further: nearly all actives have a fitted effect of over 65% in size. On max response, negative = inhibition: series mostly up to about 57 µM. The note with it: Plk1 PBD binding of FITC phosphopeptide, fluorescence polarization.
Regarding `CC1CC(C)CN(C(=O)C2CC(=O)N(c3ccc(F)cc3)C2)C1` (stereo not given), the max response, negative = inhibition is -7.49%.

As for `CC1(C(=O)NCc2ccccc2)CSCC(=O)N1CCCN1CCOCC1` (stereo not given), the max response, negative = inhibition is 6.34%.

As for `CC1(C)OC(=O)C2=C(C[C@@H](C3CCCCC3)O[C@@H]2c2ccc(Cl)cc2)O1`, the max response, negative = inhibition is -3.8%.

For the compound `Nc1[nH]c(=S)nc2nc(-c3ccccc3)c(-c3ccccc3)nc12`, the Potency is 21.2 µM (active).

`CCOC1=C2[C@@H](CN(S(=O)(=O)c3ccc(C)cc3)[C@H]2c2ccccc2F)[C@H]2C(=O)N(Cc3ccccc3)C(=O)[C@H]2C1`: the max response, negative = inhibition was -14.5%.

Regarding `CCOC(=O)C(NC(C)=O)C(=O)Nc1ccc(OC)cc1` (stereo not given), the max response, negative = inhibition is -7.21%.

On to `CCC(=O)Nc1sc(C(=O)Nc2ccccc2)c(C)c1C(=O)OC`, for which the max response, negative = inhibition was -13%.

With `COc1c(C)cc(C(O)c2ncc(-c3cccc(C(F)(F)F)c3)[nH]2)cc1C` (stereo not given), the max response, negative = inhibition was -6.75%.

`C=CCC(NC(=O)Cc1ccccc1)C(=O)NCCC` (stereo not given): the max response, negative = inhibition is -11.6%.

In the case of `Cc1ccc(-n2c(N)c(C(=O)N3CCOCC3)sc2=S)c(C)c1`, the Potency was 18.9 µM (active).

Take `CC(C)[C@@H](NC(=O)OC(C)(C)C)C(=O)NCC1CCC(C(=O)N[C@@H](Cc2ccccc2)C(=O)O)CC1` (stereo not given in full): the max response, negative = inhibition is 3.75%.

Take `CCCCC(=O)NNC(=S)NC(=O)C(c1ccccc1)c1ccccc1`: the Potency is 26.7 µM (active).

On to `CC(O)(c1cccc(F)c1)c1nc(-c2ccc3c(c2)OCO3)cs1` (stereo not given), for which the max response, negative = inhibition is -0.065%.

Turning to `COc1ccc(NC(=O)Cn2ncn3c(cc4ccccc43)c2=O)c(OC)c1OC`, the max response, negative = inhibition is -11.6%.

Turning to `COC(=O)C1=C(N)Oc2cc(C)[nH]c(=O)c2C1c1ccc(Cl)cc1` (stereo not given), the Potency was 23.8 µM (active).

Regarding `CN(C)S(=O)(=O)c1ccc2oc(SCC(=O)Nc3ccccc3F)nc2c1`, the max response, negative = inhibition was -21.2%.

For the compound `O=C(NC(c1ccc(-c2ccccc2)cc1)c1cnccn1)C1CCN(CCOc2ccc(Cl)cc2Cl)CC1` (stereo not given), the max response, negative = inhibition is -2.44%.

With `CCc1nc2c(OCc3ccccc3)cccn2c1N(C)C(=O)c1ccco1`, the max response, negative = inhibition was 3.35%.

For the compound `COc1ccc(CS(=O)/C(Cl)=C(/Cl)C(=O)Nc2ccc(OC)nc2)cc1` (stereo not given), the Potency is 2.67 µM (active).

As to `CCOc1ccc(N(CC(=O)OC)S(=O)(=O)c2c(C)noc2C)cc1`, the Potency is 26.7 µM (active).

`COc1cccc(CNC(=O)CN(C)S(=O)(=O)c2ccc3c(c2)c(=O)n(C)c(=O)n3C)c1`: the max response, negative = inhibition was -6.18%.

Take `Cc1ccc2nc(SCc3nnc(-c4ccccc4[N+](=O)[O-])o3)c(C#N)cc2c1`: the max response, negative = inhibition was -9%.

As for `O=S1(=O)CC(N2CCN(c3ccccn3)CC2)CN1Cc1ccc(F)cc1` (stereo not given), the max response, negative = inhibition is -5.38%.

For `O=C1C=CC(=O)N1c1ccc(N2CCCCC2)cc1`, the Potency is 3.36 µM (active).

For the compound `C[N+](C)(C)CCNC(=O)c1c[nH]c2ccccc12`, the max response, negative = inhibition is -0.504%.

Consider `Clc1ccc2c(c1)C1=C(C(c3ccncc3)O2)C(c2ccc(Br)cc2)n2ncnc2N1` (stereo not given), for which the max response, negative = inhibition is -0.898%.

`CC1=C/C(=N\OS(=O)(=O)c2ccccc2)C=CC1=O`: the Potency was 1.26 µM (active).

Regarding `C=CCOc1ccc(/C=N/NC(=O)C(C)Sc2ccccn2)cc1OCC` (stereo not given), the max response, negative = inhibition is -12.5%.

For `Cc1ccc2[nH]cc(CCCN3C(=O)c4ccccc4C3=O)c2c1`, the Potency is 29.9 µM (active).

Consider `CCOC(=O)C1(CCOC)CCN(Cc2cc3ccccc3s2)CC1`, for which the Potency is 10.6 µM (active).

With `Cc1c(C(=O)c2cccc([N+](=O)[O-])c2)c2ccccn2c1CCC#N`, the max response, negative = inhibition was -8.17%.

In the case of `COc1ccc(C(O)c2nc(-c3ccc4c(c3)OCO4)cs2)cc1` (stereo not given), the max response, negative = inhibition is 6.53%.

`Cc1nc(-c2ccccc2)sc1C(=O)/C=C/N(C)C`: the Potency was 29.9 µM (active).

As to `COc1cc(OC)c(C(=O)N2CCCC2)cc1OC`, the max response, negative = inhibition was -4.54%.

With `CCNC(=O)c1cnn(-c2ccccc2)c1-c1ccccc1`, the max response, negative = inhibition was -11.7%.

As to `CC1(C)CN(Cc2cccnc2)C(=O)[C@H]1CC(=O)Nc1ccc(Br)cc1`, the max response, negative = inhibition is 2.66%.

On to `CCN(CC)S(=O)(=O)c1ccc(NC(=O)c2cnc(C)cn2)cc1`, for which the max response, negative = inhibition was 1.21%.

Take `COc1ccc(C(=O)NCC(=O)N/N=C/c2cccnc2)cc1`: the max response, negative = inhibition is -5.97%.

In the case of `COC(=O)c1cccc(NC(=O)c2cccc(N3C(=O)CCC3=O)c2)c1`, the max response, negative = inhibition was -2.1%.

With `O=C1Nc2ccccc2-n2nnnc2C1N1CCN(c2cccc(C(F)(F)F)n2)CC1` (stereo not given), the max response, negative = inhibition was -6.8%.

In the case of `COCC(C)NC(=O)c1ccc(Cl)c(Cl)c1` (stereo not given), the max response, negative = inhibition was -9.11%.

As to `COC(=O)Cc1ccc(NC(=S)NCc2ccccc2)cc1`, the max response, negative = inhibition is -14.7%.

With `CCCC/S(C)=N/S(=O)(=O)c1ccc(C)cc1` (stereo not given), the max response, negative = inhibition was -5.69%.

With `CCNC(=O)C1(C)CCCN1C(=O)c1ccc(N(C)C)cc1` (stereo not given), the max response, negative = inhibition is -10.7%.

With `COc1cc(C(=O)N2CCN(C3CCC(C)CC3)CC2)cc(OC)c1OC` (stereo not given), the max response, negative = inhibition was -10%.

Turning to `Nc1ccc(C(=O)N2CCN(S(=O)(=O)c3ccc(Cl)cc3)CC2)cc1[N+](=O)[O-]`, the max response, negative = inhibition is -9.21%.

In the case of `O=C(Nn1c(SCc2ccc([N+](=O)[O-])cc2)nc2ccccc2c1=O)c1ccc(F)cc1`, the max response, negative = inhibition is -14.4%.

Take `CCCc1ccc(-c2c(C)sc(NC(=O)c3ccnn3C)c2C#N)cc1`: the Potency was 10.6 µM (active).

Take `NC(CSC(c1ccccc1)(c1ccccc1)c1ccc(-c2ccccc2)cc1)C(=O)O` (stereo not given): the max response, negative = inhibition was -12.6%.

In the case of `O=C(NCCO)c1cccc(-c2cccc3nccn23)c1`, the max response, negative = inhibition was -13.3%.

For `CC1(C(=O)NCc2ccc3c(c2)OCO3)CCN1C(=O)Cc1cccc2ccccc12` (stereo not given), the max response, negative = inhibition was -5.76%.

Regarding `Cc1ccc(S(=O)(=O)N2CCN(CC(=O)N/N=C/c3ccc(Br)s3)CC2)cc1`, the max response, negative = inhibition was -1.96%.

In the case of `CC(C)CCNC(=O)c1[nH]c(C(F)(F)F)nc1-c1ccccc1`, the max response, negative = inhibition was -2.14%.

`CCOC(=O)[C@]12CCCC=C1N(CCC1=CCCCC1)C(=O)[C@H](CC(=O)NCCCCc1ccccc1)C2`: the max response, negative = inhibition is -2.05%.

As for `CC1(C(=O)NS(=O)(=O)c2cccc(F)c2)CCN1C(=O)c1cccc2ccccc12` (stereo not given), the max response, negative = inhibition is -0.565%.

As for `Cc1nnsc1S(=O)(=O)Cc1ccccc1Cl`, the max response, negative = inhibition was -7.17%.

With `O=S1(=O)CCN(C2CCCCCCCCCCC2)CC1`, the max response, negative = inhibition is -0.289%.

As to `Cc1cc(C)n(-c2ccc(NC(=O)C3CCCCN3C(=O)c3cccs3)cc2)n1` (stereo not given), the max response, negative = inhibition was -7.4%.

On to `Cc1ccc(CS(=O)(=O)c2ncc(Cl)c(C(=O)Nc3nnc(C)s3)n2)cc1`, for which the max response, negative = inhibition was -16.3%.

For the compound `FC(F)(F)c1cccc(-c2nc3ccccc3n2C(c2ccccc2)c2nc3ccccc3[nH]2)c1` (stereo not given), the max response, negative = inhibition is -0.5%.

As to `CCc1ccccc1S(=O)(=O)Cc1ccc(C(=O)NCCc2ccccc2)o1`, the Potency was 26.7 µM (active).

On to `Cc1nnc(SCC(=O)Nc2cccc(N)c2)n1-c1ccccc1`, for which the Potency is 26.7 µM (active).

Regarding `COc1cccc(OC)c1C(=O)N1CCN(Cc2ccccc2F)CC1`, the max response, negative = inhibition is -14.6%.

For `CCOC(=O)c1sc(NC(=O)CSc2nc(C)cc(C(F)(F)F)n2)c(C#N)c1C`, the Potency is 2.99 µM (active).

As for `CCCc1nc2sc3c(c2c(=O)n1NC(=O)CCCl)CCCC3`, the max response, negative = inhibition is -16.7%.

Consider `CC1=C(C(=O)N2CCOCC2)CC(CC(=O)NCc2cccs2)C(=O)N1CCCN1CCCC1=O` (stereo not given), for which the max response, negative = inhibition was -11.8%.

Turning to `C1=C(CCNc2ncnc3c2cnn3-c2ccccc2)CCCC1`, the Potency is 3.36 µM (active).

`CCCCn1nnnc1C(c1ccccc1)N1CCN(c2ccccc2OC)CC1` (stereo not given): the max response, negative = inhibition was -14.9%.

In the case of `Cc1ccccc1NC(=O)Cc1nc(COC(=O)C(C)(C)Oc2ccc(Cl)cc2)cs1`, the max response, negative = inhibition was -1.61%.

For `COc1ccc(/C=C(\C#N)C(=O)OCC(=O)N(C)C2CCS(=O)(=O)C2)cc1` (stereo not given), the max response, negative = inhibition was -10.5%.

For `Cc1noc(C)c1-c1ccc(C(=O)NCc2ccncc2)c2occc12`, the max response, negative = inhibition is -3.63%.

For `O=C(Cc1ccc([N+](=O)[O-])cc1)NCCS(=O)(=O)N1CCN(c2ccccc2)CC1`, the max response, negative = inhibition is -7.66%.

With `COCc1[nH]nc2c1C(C1C=CCCC1)C(C#N)=C(N)O2` (stereo not given), the max response, negative = inhibition was -8.66%.

With `O=C(c1cc(-c2ccc(Cl)cc2)on1)N1CCN(c2ccccc2)CC1`, the max response, negative = inhibition was -5.98%.

`CSc1ncccc1C(=O)N1CCCC(Nc2ccc(F)c(F)c2)C1` (stereo not given): the max response, negative = inhibition is -2.74%.

Take `CCC(C)NC(=O)CCCc1ccccc1` (stereo not given): the max response, negative = inhibition was -5.23%.

For `COc1ccc(C2=NN(C(=O)CCC(=O)O)C(c3cccs3)C2)cc1OC` (stereo not given), the max response, negative = inhibition is -7.47%.

On to `CC(=O)N1Cc2cc(C(=O)NCc3cccc(F)c3)nc(-c3cccc(C4=CCCC4)c3)c2[C@H]1CCO`, for which the max response, negative = inhibition is -3.4%.

In the case of `O=C(Cn1cnc2c(OCc3ccccc3)ncnc21)NCCCn1ccnc1`, the max response, negative = inhibition is -12.9%.

Take `COc1cccc(-c2cnc(C(O)c3ccccc3OC)[nH]2)c1` (stereo not given): the max response, negative = inhibition is -12.1%.

Regarding `O=C(CCN1CCN(c2ccccc2)CC1)NNC(=S)Nc1ccccc1`, the max response, negative = inhibition was 2.64%.

In the case of `CC1(C(=O)NS(=O)(=O)Cc2cccc(Cl)c2)CCN1C(=O)Cc1ccc(Cl)cc1Cl` (stereo not given), the max response, negative = inhibition is -4.29%.

As for `O=S1(=O)CC(N2CCN(CCO)CC2)CN1C1CCCC1` (stereo not given), the max response, negative = inhibition was 3.7%.

As to `Cc1cccc(CN2CCN(C3CN(Cc4ccccc4)S(=O)(=O)C3)CC2)c1` (stereo not given), the max response, negative = inhibition was 2.44%.

With `NCCCCC(C(=O)O)N(C(=O)OCc1ccccc1)C(=O)OCc1ccccc1` (stereo not given), the max response, negative = inhibition was -19.2%.

Regarding `COC(=O)c1c(NC(=O)C(=O)N2CCCCC2)sc2c1CC(C)(C)OC2`, the max response, negative = inhibition was -13.1%.

On to `O=C(Cc1ccc(-c2ccccc2)cc1)NC(c1ccccc1)c1ccccc1`, for which the Potency was 21.2 µM (active).

On to `CCc1nnc(NC(=O)c2ccco2)s1`, for which the max response, negative = inhibition is -6.68%.

Turning to `CCCn1c(SCC(=O)c2ccc3c(c2)OCCO3)nnc1C(C)C`, the Potency was 2.99 µM (active).

With `O=C(CSc1nnnn1C1CCCC1)N1CCCCC1`, the max response, negative = inhibition is -1.23%.

The values are drawn from PubChem BioAssay AID720504 (National Center for Advancing Translational Sciences (NCATS), 2013).
